We go through 64 compounds from PubChem BioAssay AID743449 (Broad Institute, 2014).

Hit rate of the full screen: of about 9,900 compounds, about 90 (0.9%) were called active. Another 2% or so got no clear call; they are omitted.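 The calls were made as follows: active = mean normalized replicate activity at least 50 and at least half of replicates each reaching 50; inconclusive = only one of the two criteria met; inactive = neither criterion met.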 The entries come from a sample that favours actives as a whole.

This experiment in a line: YAP1 pathway inhibitors via CTGF transcript, primary screen, DLD1 colon cancer cells, RT-qPCR, single point (AID 743449).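 Also: 0% = neutral control wells and 100% = dasatinib control wells; higher means stronger suppression of CTGF expression like dasatinib.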 Particulars: DLD1 CTGF mRNA qPCR, 24 h; at 12.5 µM; active compounds read high. For orientation: Real-time PCR tracks product formation cycle by cycle.
Take `CCC(=O)N1CC2(C1)[C@H](c1ccc(-c3ccc(F)cc3)cc1)[C@H](CO)N2C(C)=O`: the inhibition (in general, the drop in the measured response relative to a control, in per cent) was 5.26% (inactive). Take `CCCC#Cc1ccc2c(c1)O[C@@H](CN(C)Cc1ccccn1)[C@@H](C)CN([C@@H](C)CO)S2(=O)=O`: the inhibition was -16.9% (inactive). Take `COc1cccc(-c2ccc([C@H]3[C@@H](CO)N(C(=O)Cc4ccncc4)[C@H]3C#N)cc2)c1`: the inhibition was -2.53% (inactive).

Turning to `O=C(Nc1ccc(F)cc1)N1CC(=O)N2[C@H](C1)[C@@H](c1ccc(-c3cccc(F)c3)cc1)[C@@H]2CO`, the inhibition is -72.3% (inactive). For the compound `COc1ccc(S(=O)(=O)Nc2ccc3c(c2)C(=O)N([C@H](C)CO)C[C@H](C)[C@@H](CN(C)C(=O)Nc2c(C)noc2C)OCCCC[C@H](C)O3)cc1`, the inhibition was -7.64% (inactive). On to `CC(C)(C)[S@](=O)N1Cc2cc(C(=O)NC3CCC3)nc(-c3cccc(-c4ccccc4F)c3)c2[C@@H]1CCO`, for which the inhibition was 41% (inactive).

Turning to `C[C@@H]1CN([C@H](C)CO)C(=O)c2ccccc2-c2ccccc2CO[C@@H]1CN(C)Cc1ccccc1C(F)(F)F`, the inhibition was 69.6% (active). For `O=C(C[C@@H]1C=C[C@H](NC(=O)c2cnccn2)[C@H](CO)O1)NCc1ccccc1F`, the inhibition was 7.69% (inactive).

`O=C(CC1CC1)N1CC(=O)N2[C@@H](CO)[C@H](c3ccc(/C=C/c4ccccc4)cc3)[C@@H]2C1`: the inhibition is 52.4% (active).

Consider `Cc1cccc(-c2ccc([C@@H]3[C@@H](CO)N4CCCCN(S(=O)(=O)c5ccccc5F)C[C@@H]34)cc2)c1`, for which the inhibition was 63.6% (active). The result for `CO[C@@H]1CN(C)C(=O)c2ccc(NC(=O)c3nc4ccccc4s3)cc2OC[C@@H](C)N(Cc2cccnc2)C[C@@H]1C` reads 1.63% (inactive); that for `C[C@H](CO)N1C[C@H](C)[C@@H](CN(C)C(=O)Nc2ccccc2)OCCCC[C@H](C)Oc2ccc(NC(=O)Nc3ccccc3)cc2C1=O`, 20% (inactive). The result for `COc1ccccc1NC(=O)N[C@H]1CC[C@H](CCNS(=O)(=O)c2ccc(Cl)cc2)O[C@@H]1CO` reads 8.99% (inactive); that for `C[C@H](CO)N1C[C@H](C)[C@@H](CN(C)C(=O)c2cc(-c3ccccc3)on2)OCc2cnnn2CCCC1=O`, -12.2% (inactive); that for `CCS(=O)(=O)Nc1ccc2c(c1)C(=O)N(C)[C@H]1CC[C@H](CC(=O)NCc3ccc(OC)cc3)O[C@@H]1CO2`, -27.1% (inactive). Consider `CS(=O)(=O)N1CC(=O)N2[C@H](C1)[C@@H](c1ccc(C#Cc3ccc(F)cc3)cc1)[C@@H]2CO`, for which the inhibition was 63.2% (active).

Turning to `C[C@@H]1CN([C@@H](C)CO)C(=O)c2ccccc2-c2ccccc2CO[C@H]1CN(C)S(=O)(=O)c1cn(C)cn1`, the inhibition was -9.13% (inactive). Regarding `NCC[C@@H]1CC[C@@H](NC(=O)NC2CCCCC2)[C@@H](CO)O1`, the inhibition was 5.69% (inactive).

Consider `CN1C(=O)c2cc(NS(=O)(=O)c3ccccc3F)ccc2OC[C@@H]2O[C@H](CC(=O)NC3Cc4ccccc4C3)CC[C@@H]21`, for which the inhibition was -9.49% (inactive). As for `Cc1ccc(S(=O)(=O)N2C[C@@H](O)COC[C@H]3O[C@@H](CC(=O)NCc4ccc5c(c4)OCO5)CC[C@@H]32)cc1`, the figure is 25.4% (inactive). With `Cc1noc(C)c1NC(=O)N(C)C[C@@H]1OCc2ccccc2-c2c(n(C)c3ccccc23)C(=O)N([C@H](C)CO)C[C@@H]1C`, the inhibition was -14.8% (inactive). In the case of `O=C(Nc1ccc(F)cc1)N1C[C@@H]2[C@H](c3ccccc31)[C@@H](CO)N2Cc1ccccc1Cl`, the inhibition is -18.1% (inactive).

`COc1cccc(C#Cc2ccc3c(c2)O[C@H](CN(C)C(=O)CN2CCOCC2)[C@H](C)CN([C@@H](C)CO)S3(=O)=O)c1`: the inhibition is 22.3% (inactive).

On to `CN1C(=O)c2cc(NC(=O)NCc3ccccc3)ccc2OC[C@@H]2O[C@@H](CC(=O)NCC3CCCCC3)CC[C@H]21`, for which the inhibition was -20.9% (inactive). Turning to `COc1ccccc1NC(=O)N1CCCCN2[C@@H](CO)[C@@H](c3ccc(-c4cccc(C#N)c4)cc3)[C@@H]2C1`, the inhibition is -18.2% (inactive).

In the case of `CO[C@@H](CN(C)S(=O)(=O)c1ccc(F)cc1)[C@H](C)CN(Cc1ccccc1Cl)[C@H](C)CO`, the inhibition was -18% (inactive). For the compound `C/C=C/c1ccc2c(c1)[C@@H]1[C@@H](CCN1S(=O)(=O)c1ccccc1OC)[C@H](CO)N2C`, the inhibition was -5.93% (inactive). On to `NCC[C@H]1CC[C@@H](NC(=O)NC2CCCCC2)[C@H](CO)O1`, for which the inhibition was 53% (active). Turning to `COc1ccc(S(=O)(=O)N(C)C[C@H]2Oc3ccc(NC(=O)Nc4ccc(C(F)(F)F)cc4)cc3C(=O)N([C@@H](C)CO)C[C@@H]2C)cc1`, the inhibition was -95.1% (inactive). With `CN1C(=O)c2cc(NC(=O)Cc3cccs3)ccc2OC[C@@H]2O[C@@H](CC(=O)NCCc3ccncc3)CC[C@H]21`, the inhibition is 60.1% (active). As for `CO[C@@H]1CN(C)C(=O)c2ccc(NS(=O)(=O)c3ccc(C)cc3)cc2OC[C@H](C)N(C)C[C@@H]1C`, the inhibition was -16.4% (inactive). The result for `C[C@H](CO)N1C[C@H](C)[C@@H](CN(C)S(=O)(=O)c2ccc([N+](=O)[O-])cc2)OCc2ccccc2-c2c(n(C)c3ccccc23)C1=O` reads 63.8% (active); that for `COc1ccccc1-c1ccc2c(c1)[C@@H]1[C@@H](CCN1S(=O)(=O)c1ccc(C)cc1)[C@H](CO)N2`, 37.4% (inactive). Consider `COc1ccccc1C#Cc1ccc([C@@H]2[C@H]3CN(C(=O)C4CCC4)CCCCN3[C@H]2CO)cc1`, for which the inhibition is 14.7% (inactive).

For the compound `Cc1cc(C(=O)Nc2ccc3c(c2)C(=O)N(C)[C@@H]2CC[C@@H](CC(=O)O)O[C@H]2CO3)no1`, the inhibition is 8.49% (inactive). As for `CCc1nc(N2[C@H](CO)[C@H](c3ccccc3-c3ccc(F)cc3)[C@@H]2C#N)sc1C`, the inhibition was -17.7% (inactive). The result for `COc1ccccc1C(=O)Nc1ccc2c(c1)C(=O)N(C)C[C@H](OC)[C@@H](C)CN(C(C)=O)[C@@H](C)CO2` reads 64.2% (active); that for `COc1ccc2c3c(n(C)c2c1)[C@@H](CO)N(Cc1ccncc1)CC31CN(C(=O)Nc2cccc(F)c2)C1`, 52.9% (active); that for `CC(=O)N1CC2(C1)[C@H](c1ccccc1)[C@H](CO)N2C(=O)c1cnccn1`, -10.2% (inactive). For `O=C(Nc1ccccc1F)N1C[C@@H]2[C@H](c3ccccc31)[C@@H](CO)N2C(=O)Cc1cccnc1`, the inhibition is 7.57% (inactive). With `CN1CCN(C(=O)C[C@H]2CC[C@@H]3[C@@H](COc4ccc(NC(=O)C5CCOCC5)cc4C(=O)N3C)O2)CC1`, the inhibition was 27.7% (inactive). As for `C[C@H]1CN([C@@H](C)CO)C(=O)c2cc(-c3ccncc3)cnc2O[C@@H]1CN(C)C(=O)CN1CCOCC1`, the inhibition was 4.89% (inactive).

Regarding `C[C@@H]1CN([C@H](C)CO)C(=O)c2cc(C#Cc3ccccc3)cnc2O[C@@H]1CN(C)C(=O)c1ccccc1`, the inhibition is 14.1% (inactive).

Consider `CO[C@@H]1CN(C)C(=O)c2cc(NS(=O)(=O)c3ccccc3C)ccc2OC[C@@H](C)N(S(=O)(=O)c2ccccc2)C[C@H]1C`, for which the inhibition is 75.2% (active). As for `C/C=C/c1ccc([C@H]2[C@@H](CNC(=O)CC3CC3)N(C(=O)CC)[C@H]2CO)cc1`, the figure is -13.1% (inactive). The result for `Cc1ccc(S(=O)(=O)Nc2ccc3c(c2)C(=O)N([C@H](C)CO)C[C@@H](C)[C@H](CN(C)S(=O)(=O)c2cccs2)OCCCC[C@@H](C)O3)cc1` reads 57.5% (active); that for `COc1ccc(NC(=O)N2CCCCN3[C@@H](CO)[C@H](c4ccc(-c5ccccc5F)cc4)[C@@H]3C2)cc1`, 59.6% (active). The result for `CCNC(=O)c1cc2c(c(-c3cccc(-c4ccccc4F)c3)n1)[C@@H](CCO)N(C(=O)CC1CC1)C2` reads 59.3% (active); that for `COc1ccccc1C(=O)Nc1ccc2c(c1)C(=O)N(C)C[C@H](OC)[C@H](C)CN(C(C)=O)[C@H](C)CO2`, -22.7% (inactive). Turning to `Cc1ccccc1-c1ccc([C@@H]2[C@H](CO)N3CCCCN(S(=O)(=O)Cc4ccccc4)C[C@@H]23)cc1`, the inhibition is 26% (inactive).

For `COCC(=O)N1CC[C@@H]2[C@H]1c1cc(C#Cc3ccc(F)cc3)ccc1N[C@@H]2CO`, the inhibition is 22.4% (inactive). With `COc1ccc2c3c(n(C)c2c1)[C@@H](CO)N(S(C)(=O)=O)CC31CCN(Cc2nccs2)CC1`, the inhibition was 14% (inactive). With `COCC#Cc1ccc([C@H]2[C@@H](CO)N3CCCCN(Cc4cccnc4)C[C@H]23)cc1`, the inhibition is -7.41% (inactive).

With `OC[C@@H]1[C@@H](c2ccc(-c3cccnc3)cc2)[C@H]2CN(Cc3ccccn3)CCCCN12`, the inhibition is -1.92% (inactive).

As for `CC(C)[C@@H]1C(=O)N[C@H](c2cccc(Cl)c2)CC=CC[C@@H](C)Oc2ccccc2C(=O)N1C` (mixture of isomers), the inhibition was 14.5% (inactive). As for `CNC[C@H]1OCc2ccccc2-c2ccccc2C(=O)N([C@H](C)CO)C[C@H]1C`, the figure is -6.87% (inactive); as for `Cc1cccc(S(=O)(=O)N2C[C@H](O)COC[C@@H]3O[C@@H](CC(=O)Nc4ccccc4)CC[C@H]32)c1`, 8.1% (inactive); as for `C[C@@H]1CCCCO[C@H](CN(C)Cc2ccc(C(=O)O)cc2)[C@@H](C)CN([C@@H](C)CO)C(=O)c2cc(N(C)C)ccc2O1`, -1.12% (inactive). Regarding `C[C@@H]1CN([C@H](C)CO)C(=O)c2ccccc2-c2ccccc2CO[C@@H]1CN(C)C(=O)Nc1cccc(C(F)(F)F)c1`, the inhibition is 14.3% (inactive). As to `CC(C)NC(=O)N[C@@H]1CC[C@@H](CC(=O)NCCCN(C)C)O[C@H]1CO`, the inhibition is 1.3% (inactive). For the compound `C/C=C/c1cccc(-c2nc(C(=O)Nc3nccs3)cc3c2[C@@H](CCO)N(C(=O)NC(C)C)C3)c1`, the inhibition is 59.6% (active). Regarding `Cc1cccc(-c2ccc([C@@H]3[C@@H](CO)N4CCCCN(S(=O)(=O)c5ccccc5F)C[C@H]34)cc2)c1`, the inhibition was 15.5% (inactive).

With `C[C@@H]1CCCCO[C@@H](CN(C)C(=O)Nc2ccccc2)[C@H](C)CN([C@@H](C)CO)C(=O)c2cc(NC(=O)Nc3ccccc3)ccc2O1`, the inhibition is 16.9% (inactive). In the case of `CNC[C@@H]1Oc2c(NC(=O)Nc3cccc4ccccc34)cccc2C(=O)N([C@@H](C)CO)C[C@H]1C`, the inhibition was 17% (inactive).
